For 15 compounds, AC50 and outcome results are on record in PubChem BioAssay (EPA / NIEHS).

A short description of experiment [1]: CCTE_Shafer_MEA_dev_bursting_electrodes_number: CCTE's Neural Network Formation Assay for Number of Bursting Electrodes, Shafer Lab (AID 2284043; active means hit-call score of the fitted dose curve at least 0.9, where 1 is the maximum;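 further: potency is for loss of bursting electrodes relative to DMSO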). A digest of the protocol: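 Primary rat cortical neurons were cultured on PEI-coated 48-well MEA plates (16 electrodes/well) and exposed from plating through day 12, with compound renewed at feeds on DIV 5 and 9. Electrodes bursting ≥1 per 2 min were counted on DIV 5, 7, 9, 12; trapezoidal AUC taken.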

Experiment [2] in a line: CCTE_Shafer_MEA_dev_per_burst_interspike_interval: CCTE's Neural Network Formation Assay for Burst Interspike Interval, Shafer Lab (AID 2284044).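 Further: mean spike spacing inside bursts as AUC over recordings on days 5 7 9 12.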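 On AC50: potency for a decrease of within-burst interspike interval below DMSO level.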 A digest of the protocol:
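Spontaneous activity of maturing rat cortical networks is recorded on DIV 5, 7, 9 and 12 under chronic compound exposure beginning at plating. Endpoint: burst interspike interval well-mean, collapsed into trapezoidal AUC and fitted in the negative direction relative to DMSO.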

Experiment [3] in a line: CCTE_Shafer_MEA_dev_burst_duration_mean: CCTE's Neural Network Formation Assay for Mean Burst Duration, Shafer Lab (AID 2284045).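 On AC50: curve fitted for loss meaning shorter burst duration than DMSO.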 A digest of the protocol: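 Primary rat cortical neurons on PEI-coated 16-electrode MEA wells, exposed from plating through day 12 with compound renewed at DIV 5 and 9; spontaneous activity recorded days 5, 7, 9, 12. Well-mean burst duration collapsed as trapezoidal AUC, fitted for loss versus DMSO.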

Experiment [4] can be described thus: CCTE_Shafer_MEA_dev_interburst_interval_mean: CCTE's Neural Network Formation Assay for Mean Interburst Interval, Shafer Lab (AID 2284046).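 Further: well-mean interburst interval of bursting electrodes as AUC over four recording days; curve fitted for decrease in interburst interval relative to DMSO.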 A digest of the protocol:
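Primary rat cortical neurons on PEI-coated 48-well MEA plates (laminin added with cells at plating) (16 electrodes/well), exposed from plating day 0 with renewal at DIV 5 and 9. Mean inter-burst interval averaged over bursting electrodes, AUC across days 5, 7, 9, 12; DMSO baseline.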

Experiment [5] is described as follows: CCTE_Shafer_MEA_dev_inter_network_spike_interval_mean: CCTE's Neural Network Formation Assay for Mean Inter-network Spike Interval, Shafer Lab (AID 2284047). A digest of the protocol:
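Mean time between consecutive network-spike peaks, recorded extracellularly (adaptive spike detection) on DIV 5, 7, 9 and 12, summarized as trapezoidal AUC. Rat cortical cultures on MEAs dosed continuously days 0–12, re-dosed at feeds; loss-of-signal fit relative to DMSO.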

Experiment [6] is described as follows: CCTE_Shafer_MEA_dev_network_spike_number: CCTE's Neural Network Formation Assay for Number of Network Spikes, Shafer Lab (AID 2284048).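 Further: synchronized bursts across electrodes counted on days 5 7 9 12 and integrated as AUC.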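 On AC50: fit as a loss of signal meaning fewer network spikes than DMSO.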 A digest of the protocol:
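Primary rat cortical neurons were seeded at 1.5 x 10^5 cells/well on PEI-coated 16-electrode MEA wells with laminin, exposed from plating day 0, compound renewed at DIV 5 and 9. Network spikes were recorded on days 5, 7, 9, 12 and summarized as trapezoidal AUC versus DMSO.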

Experiment [7] is described as follows: CCTE_Shafer_MEA_dev_network_spike_peak: CCTE's Neural Network Formation Assay for Mean Number of Electrodes in Network Spike, Shafer Lab (AID 2284049).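 Further: fitted for loss of signal meaning fewer electrodes in network spikes than DMSO.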 A digest of the protocol:
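Continuous 12-day exposure of rat cortical cultures, starting at plating, on MEA plates. Endpoint: electrodes participating in network-spike peaks, AUC across DIV 5–12, DMSO as negative control.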

Experiment [8] in a line: CCTE_Shafer_MEA_dev_spike_duration_mean: CCTE's Neural Network Formation Assay for Mean Spike Duration, Shafer Lab (AID 2284051).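 Further: mean network spike duration pooled as area under curve over DIV 5 to 12 recordings.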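 On AC50: potency for a decrease in mean network spike duration versus DMSO.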 A digest of the protocol:
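Spontaneous activity was recorded on days 5, 7, 9 and 12 from rat cortical cultures grown on microelectrode arrays and dosed continuously from day 0, with media and compound renewed after the DIV 5 and 9 recordings. Network-spike duration was collapsed by area under the curve.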

A short description of experiment [9]: CCTE_Shafer_MEA_dev_network_spike_duration_std: CCTE's Neural Network Formation Assay for Standard Deviation of Network Spike Duration, Shafer Lab (AID 2284052).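 Further: hits are decreases in network spike duration SD versus DMSO vehicle.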 A digest of the protocol:
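Network spike duration variability was collapsed across recordings on days 5, 7, 9 and 12 by trapezoidal area-under-curve and fitted downward against DMSO. Cultures were rat cortical neurons on PEI-coated MEA plates, dosed continuously from plating, refed with compound DIV 5/9.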

The nature of experiment [10]: CCTE_Shafer_MEA_dev_per_network_spike_spike_number_mean: CCTE's Neural Network Formation Assay for Mean Number of Spikes in a Network Spike, Shafer Lab (AID 2284053).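 Further: fitted as decrease in spikes per network spike relative to DMSO.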 A digest of the protocol:
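Mean spike count within each network spike, taken in a 0.05 s window at its peak, was recorded on days 5, 7, 9 and 12 and integrated as trapezoidal area under the curve. Rat cortical cultures on MEA plates received continuous compound from day 0, refreshed at medium changes on DIV 5 and 9.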

The nature of experiment [11]: CCTE_Shafer_MEA_dev_per_network_spike_spike_percent: CCTE's Neural Network Formation Assay for Percent of Spikes in a Network Spike, Shafer Lab (AID 2284054). A digest of the protocol:
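Primary rat cortical neurons on 16-electrode MEA wells (PEI-coated, laminin at plating), exposed from day 0 with renewal at DIV 5 and 9; spikes within 0.05 s of network-spike peaks over total spikes, AUC across days 5, 7, 9, 12.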

Experiment [12] can be described thus: CCTE_Shafer_MEA_dev_LDH: CCTE's Lactate Dehydrogenase Assay for Cytotoxicity in the Neural Network Formation Assay, Shafer Lab (AID 2284068; active means hit-call score of the fitted dose curve at least 0.9, where 1 is the maximum;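 further: exposure for twelve days from plating with re-dosing on DIV 5 and 9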). A digest of the protocol: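 Primary rat cortical neurons were cultured on PEI-coated MEA plates and exposed from plating through day 12, with compound renewed at medium changes on DIV 5 and 9. LDH activity was read spectrophotometrically; loss of signal versus DMSO indicates reduced viability.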

Experiment [13] can be described thus: CCTE_Shafer_MEA_dev_AB: CCTE's Alamar Blue Assay for Cytotoxicity in the Neural Network Formation Assay, Shafer Lab (AID 2284083; active means hit-call score of the fitted dose curve at least 0.9, where 1 is the maximum;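 further: resazurin reduction fluorescence as viability of cultured neurons; twelve days of exposure from plating with re-dosing on DIV 5 and 9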). A digest of the protocol:
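Resazurin fluorescence, relative to DMSO, gauges viability after twelve days of exposure that began at plating of rat cortical neurons (1.5 x 10^5 cells/well, 48-well MEA); treatment renewed with full medium exchange on DIV 5 and 9.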
(Alamar Blue is a resazurin reagent that responds to reducing activity.)

The nature of experiment [14]: CCTE_Shafer_MEA_dev_mutual_information_norm: CCTE's Neural Network Formation Assay for Mutual Information Normalization, Shafer Lab (AID 2284091).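 On AC50: mutual information between electrodes summarised as area under curve across four recording days; potency is for a decrease in mutual information relative to DMSO.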 A digest of the protocol: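 Rat cortical cultures, 48-well MEA, continuous exposure DIV 0–12 with full media/compound change DIV 5 and 9. Readout: inter-electrode mutual information, AxIS adaptive spike detection; AUC across DIV 5/7/9/12 recordings; DMSO baseline, negative fitting direction.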

The subject of a further experiment is DIO2 (gene 1734). In words: CCTE_GLTED_hDIO2: CCTE's human Deiodinase 2 (DIO2) Inhibition Assay, Great Lakes Toxicology and Ecology Division (GLTED) Lab (AID 2284050; active means hit-call score of the fitted dose curve at least 0.9, where 1 is the maximum). A digest of the protocol:
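Cell-free human DIO2 incubated 3 h with chemical; liberated iodide quantified by Sandell-Kolthoff absorbance. Triplicate plates; loss of signal fitted vs DMSO.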

Another experiment concerns DIO3 (gene 1735). The experiment is described as follows: CCTE_GLTED_hDIO3: CCTE's human Deiodinase 3 (DIO3) Inhibition Assay, Great Lakes Toxicology and Ecology Division (GLTED) Lab (AID 2284055; active means hit-call score of the fitted dose curve at least 0.9, where 1 is the maximum;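 further: potency is for inhibition seen as loss of released iodide signal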). A digest of the protocol:
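Human DIO3 from an adenovirus expression system is incubated 3 h with test chemical. Released iodide is quantified by Sandell-Kolthoff absorbance, in triplicate plates. Loss of signal is fitted relative to DMSO.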

The nature of experiment [15]: CCTE_Shafer_MEA_acute_AB: CCTE's Alamar Blue Assay for Cytotoxicity in the Neural Acute Assay, Shafer Lab (AID 2284069; active means hit-call score of the fitted dose curve at least 0.9, where 1 is the maximum;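 further: active compounds lower the viability signal compared with DMSO wells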). A digest of the protocol:
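Resazurin reduction (CellTiter Blue, 1:6 in fresh medium) read at ex 544/em 590 nm marks viability loss relative to DMSO. Cells: primary rat cortical neuron networks on microelectrode arrays, treated after baseline recording at 13 or 15 days in vitro.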

Experiment [16] can be described thus: CCTE_Shafer_MEA_acute_LDH: CCTE's Lactate Dehydrogenase Assay for Cytotoxicity in the Neural Acute Assay, Shafer Lab (AID 2284086; active means hit-call score of the fitted dose curve at least 0.9, where 1 is the maximum;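 further: active means LDH release rises above DMSO vehicle level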). A digest of the protocol: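 Medium from rat cortical neuron MEA cultures sampled right after the 40 min compound-exposure recording; released LDH measured by absorbance at 490 nm. Analyzed as signal gain relative to DMSO.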
Experiment [17] in a line: UKN5_HCS_SBAD2_cell_viability: Viability Assessment in the University of Konstanz (UKN) Leist Lab Neurite Outgrowth Assay in human iPSC-derived immature Dorsal Root Ganglia Neurons (UKN5) (AID 2284056). A digest of the protocol: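 iPSC-derived immature peripheral neurons (SBAD2) seeded on Matrigel with CHIR99021, SU5402 and DAPT, dosed 1 h later for 24 h. Viability from Hoechst H-33342 and calcein-AM live staining, high-content imaging; bidirectional fit versus DMSO.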

A short description of experiment [18]: UKN5_HCS_SBAD2_neurite_outgrowth: University of Konstanz (UKN) Leist Lab Neurite Outgrowth Assay in human iPSC-derived immature Dorsal Root Ganglia Neurons (UKN5) (AID 2284070). Conditions: actives raise or lower the signal. A digest of the protocol:
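SBAD2 iPSC-derived immature peripheral neurons on Matrigel, 100.000 cells/cm2, medium with CHIR99021 (1.5 uM), SU5402 (5 uM), DAPT (5 uM); compound added 1 h post-seeding for 24 h. Calcein-AM neurite area by high-content imaging; Hoechst H-33342 viability; bidirectional fit vs DMSO.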

A word on the AC50: it is the concentration giving half of the maximal activity seen.

Records with an inconclusive call do not appear. Active and inactive are the calls of the source. How the source made its calls, unless noted: active means hit-call score of the fitted dose curve at least 0.9, where 1 is the maximum; inactive means score below 0.9.

Consider `CC(=O)CC(c1ccccc1)c1c(O)c2ccccc2oc1=O` (configuration not stated), for which the AC50 in [1], in experiment [7] and in experiment [10] was 2.98 µM (active) throughout. Besides, the compound was classed as inactive in [2], in [3], in [4], in experiment [5], in experiment [6] and in [8]. In addition, the compound was classed as inactive in experiment [9], in experiment [11], in experiment [12], in experiment [13] and in experiment [14].

In the case of `O=Cc1ccccc1C=O`, the AC50 was 46.6 µM (active) with DIO2 (gene 1734) and 2.92 µM (active) with DIO3 (gene 1735).

Turning to `CCCC(=O)O`, the call in [15] and in experiment [16] was inactive.

In the case of `COC(=O)[C@H]1[C@H]2C[C@@H]3c4[nH]c5cc(OC)ccc5c4CCN3C[C@H]2C[C@@H](OC(=O)c2cc(OC)c(OC)c(OC)c2)[C@@H]1OC`, the AC50 in experiment [1] was 3.34 µM (active); in [2], 3.76 µM (active); in experiment [3], 2.43 µM (active); in experiment [4] it was 3.27 µM (active); in experiment [7], 5.07 µM (active); in experiment [8] it was 2.71 µM (active). The AC50 is 2.18 µM (active) in experiment [9]; 4.8 µM (active) in [10]; 15.3 µM (active) in [11]; 6.75 µM (active) in experiment [12]; 10 µM (active) in experiment [13]; 5.56 µM (active) in experiment [14]. Further, the outcome in [5], in experiment [15] and in experiment [16] was inactive.

As for `Cc1ccc(C(C)(C)C)c(O)c1`, in experiment [16], the compound was classed as inactive.

For `NC(=Nc1ccccc1)Nc1ccccc1`, the call in experiment [15] and in experiment [16] was inactive.

On to `CN(C)CCCN1c2ccccc2Sc2ccc(Cl)cc21`, for which the AC50 is 4.33 µM (active) in [1]; 8.95 µM (active) in experiment [2]; 4.79 µM (active) in [3]; 7.95 µM (active) in [4]; 8.7 µM (active) in [6]; 5.16 µM (active) in experiment [7]. Further, the AC50 in experiment [8] is 3.38 µM (active); in [9] it was 2.81 µM (active); in experiment [10], 4.44 µM (active); in [11] it was 9.39 µM (active); in the experiment on DIO3 (gene 1735), 158 µM (active); in experiment [17] it was 13.7 µM (active). For the same compound, the AC50 in [12] was 5.01 µM (active); in experiment [18], 6.11 µM (active); in experiment [13] it was 15 µM (active); in experiment [14] it was 5.4 µM (active). For the same compound, the compound was called inactive in experiment [5], in experiment [15] and in [16].

Regarding `CC(C)COC(=O)CCCCC(=O)OCC(C)C`, the result in experiment [15] and in [16] was inactive.

Take `C/C=C/c1ccc(OC)cc1`: the compound was called inactive in experiment [15] and in experiment [16].

For the compound `CC1=C(C)S(=O)(=O)CCS1(=O)=O`, the call in [16] was inactive.

For `CC(N)=O`, the compound was classed as inactive in experiment [16].

`c1ccc2occc2c1`: the compound was called inactive in [15] and in [16].

As for `Cc1cc(SC2=C(O)C[C@@](CCc3ccc(N)cc3)(C(C)C)OC2=O)c(C(C)(C)C)cc1CO`, the call in experiment [16] was inactive.

Turning to `CN(C)C(=O)NC1(c2ccccc2)CCN(CC[C@@]2(c3ccc(F)c(F)c3)CN(C(=O)c3ccccc3)CCO2)CC1`, the outcome in experiment [15] and in experiment [16] was inactive.

Take `CCCCC(CC)COP(=O)(OCC(CC)CCCC)OCC(CC)CCCC` (configuration not stated): the compound was called inactive in [16].
